ABHD5-PLIN5 inh = ABHD5-PLIN5 protein interaction inhibition. Q00G26+Q8WTS1. inhibition, % at 4 µM. Split G. princeps luciferase complementation, luminescence, 4 h. 360,000 compounds, 0.78% hits;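 active means inhibition above the mean inhibition across every tested compound plus 3 SD, cut at about 22% in these data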;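 further: 0% = DMSO only wells and the 100% control is not disclosed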
TLR4-MyD88 BLA = TLR4-MyD88 interaction inhibition in cells. O00206+Q99836. HeLa CL3-4 TLR4/MyD88 BLA complementation, FRET ratio. inhibition, % at 8.4 µM. 200,000 compounds, 0.18% hits. AID 861; in the data active means inhibition above about 25%;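 further: 0% = vehicle and 100% = reference inhibitor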
Exocytosis inh = blocks lytic granule exocytosis | inhibition, % at 10 µM | TALL-104 LAMP-1 surface exposure, flow cytometry; cells stimulated with thapsigargin and PMA | 360,000 compounds, 0.66% hits | AID 651702;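 active means inhibition above about 55%, limit read from the data; inconclusive means no clear call, values can overlap the other calls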
TLR9-MyD88 inh = blocks human TLR9 binding to MyD88; Q9NR96+Q99836; CHO BLA complementation TLR9-MyD88, CCF4 FRET ratio; inhibition, % at 4.98 µM; 340,000 compounds, 0.21% hits; AID 504734;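 active means inhibition above the mean over all tested compounds plus 3 SD, cut at about 21% in these data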;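 further: 0% = DMSO only wells and 100% = clavulanate BLA inhibitor control wells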
PRMT1 inh = PRMT1 (human) inhibition, primary screen; Q99873; recombinant PRMT1, activity-based probe fluorescence polarization; inhibition, % at 2.79 µM; 370,000 compounds, 1.3% hits; AID 652257;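 active means inhibition above about 21% made by adding two undisclosed values, limit read from the data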
Target sequence (Q99873 whole entry, looked up): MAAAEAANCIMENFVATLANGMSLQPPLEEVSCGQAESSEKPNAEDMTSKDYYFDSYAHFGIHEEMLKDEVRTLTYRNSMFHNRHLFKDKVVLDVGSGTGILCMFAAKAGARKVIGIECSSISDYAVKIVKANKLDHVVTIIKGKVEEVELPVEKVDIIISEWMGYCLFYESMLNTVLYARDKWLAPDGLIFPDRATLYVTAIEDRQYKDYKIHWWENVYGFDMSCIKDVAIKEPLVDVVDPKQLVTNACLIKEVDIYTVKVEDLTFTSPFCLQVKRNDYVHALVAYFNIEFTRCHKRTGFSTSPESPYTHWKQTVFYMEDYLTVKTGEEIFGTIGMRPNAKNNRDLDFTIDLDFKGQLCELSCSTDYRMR
NOD2 RIPK2 PPI = inhibitors of human NOD2-RIPK2 interaction; AID 624267; O43353; CHO BLA complementation NOD2-RIPK2, CCF4 ratio; inhibition, % at 4.98 µM; 360,000 compounds, 0.38% hits; in the data active means inhibition above about 21%;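 further: 0% = vehicle only and 100% = reference blocker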
ABHD5-PLIN5 conf = confirmation of human ABHD5-PLIN5 interaction inhibitors. biochemical ABHD5-PLIN5 interaction, luminescence. shares compounds with ABHD5-PLIN5 inh. 2,200 compounds, 67% hits. inhibition, % at 4 µM; in the data active means inhibition above about 23%;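 further: 0% = DMSO vehicle wells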
HNF4 split-luc = counter-screen for ABHD5-PLIN5 inhibitors: HNF4 split-luciferase | 2,200 compounds, 77% hits | inhibition, % at 4 µM | shares compounds with ABHD5-PLIN5 inh | HNF4 dimerization, luminescence, biochemical;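 active means mean inhibition across replicate wells exceeding the computed hit threshold, cut at about 13% in these data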;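 further: light from luciferase halves that rejoin when HNF4 fusion proteins dimerize; 0% = DMSO only wells and the 100% control is not given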
* hit, by the source's call; ? = inconclusive; nt = not tested or not shown. In the library only some 2.6% were active in any assay of this set; here they are far more common.

SMILES | ABHD5-PLIN5 inh | TLR4-MyD88 BLA | Exocytosis inh | TLR9-MyD88 inh | PRMT1 inh | NOD2 RIPK2 PPI | ABHD5-PLIN5 conf | HNF4 split-luc
CCCCNC(=O)O[C@H]1CC[C@@]23CCCN2C(=O)CCC[C@H]3[C@H]1C | nt | nt | nt | nt | -2 | nt | nt | nt
Cc1ccc2nc(-c3ccc(NC(=O)CN4CCN(C(=O)c5ccco5)CC4)cc3)sc2c1 | 27* | -9 | 17 | 7 | 1 | 6 | 20 | 7
COc1cccc(C=C(C(C)=O)C(=O)c2ccccc2)c1 | 77* | nt | 15 | nt | -1 | 3 | 87* | 80*
CC(Sc1nc2ccccc2[nH]1)C(=O)Nc1ccc2c(c1)OCCO2 (configuration not stated) | 1 | -4 | -1 | 9 | 1 | 3 | nt | nt
CCN(CCCc1ccccc1)CCCc1ccccc1 | 38* | nt | -4 | 1 | -7 | -7 | 74* | 33*
COC(=O)C1=C(C)N(Cc2ccccc2C(F)(F)F)C(=NCc2ccccc2C(F)(F)F)NC1c1ccc(F)cc1 (configuration not stated) | nt | nt | nt | nt | 0 | nt | nt | nt
COc1cc(N/C(=C\C(=O)c2ccccc2)c2ccccc2)ccc1Cl | nt | nt | nt | nt | -3 | nt | nt | nt
Cc1cccc(/C=C/C(=O)c2ccc(NC3=NCCCS3)cc2)c1 | 52* | 12 | 4 | 6 | 5 | 1 | 79* | 61*
CCN(CC)S(=O)(=O)c1ccc(N2CCCC2)c(NC(=O)Cc2ccc(OC)cc2)c1 | 4 | 1 | -2 | -9 | 3 | -4 | nt | nt
Cc1cc(NC(=S)N(CCN2CCCCC2)Cc2ccco2)ccc1Cl | 6 | 4 | 4 | 0 | -7 | -5 | nt | nt
Cc1ccc2nc(/C(C#N)=C\c3ccc(N4CCOCC4)o3)[nH]c2c1 | 24* | 12 | 1 | 8 | 20 | 8 | 31* | 44*
N#C/C(=C\c1c(F)cccc1Cl)C(=O)NC1CC1 | 23* | nt | 0 | -5 | 1 | -6 | 30* | 21*
CCCCCNC(=O)c1nc(-c2c(F)cccc2F)oc1-c1ccccc1 | -10 | nt | -4 | nt | -4 | -14 | nt | nt
Cc1ccc(S(=O)(=O)N(C)c2cccc3c2S(=O)(=O)N([C@H](C)c2ccccc2)C[C@@H](COCc2ccccc2)O3)cc1 | nt | nt | nt | nt | -2 | nt | nt | nt
O=C1/C(=C/c2cccnc2)CC/C1=C\c1cccnc1 | 42* | 5 | -1 | -6 | 3 | -17 | 72* | 50*
COc1cc(C2/C(=C(\O)c3ccc4c(c3)OCCO4)C(=O)C(=O)N2Cc2ccco2)cc(OC)c1OC (configuration not stated) | 29* | nt | 0 | -5 | 3 | -1 | 3 | 5
CC(=O)N1CCN(c2ccc(N3CCN(C(C)=O)[C@H](C)C3)c(C)c2)[C@H](C)C1 | nt | nt | nt | nt | 0 | nt | nt | nt
Cn1c(Nc2ccc(Cl)cc2F)nc2cc(-c3ccccc3)sc2c1=O | 3 | nt | 3 | nt | -2 | 5 | nt | nt
CCCCN(C)c1nc(-c2ccco2)c2c(c1C#N)CC(C)(C)OC2 | 28* | -2 | -3 | -2 | 21* | -6 | 54* | 79*
C[C@@H]1CC=C[C@H]2[C@H]1C(=O)N(Cc1ccccc1)[C@H]2c1ccc(F)c(-c2ccc(N(C)C)cc2)c1 | -3 | nt | -7 | -8 | -2 | -13 | nt | nt
CCCCc1c(-c2ccccc2OC)ncn1Cc1ccc(C(C)(C)C)cc1 | nt | nt | nt | nt | 6 | nt | nt | nt
CCn1c2ccccc2c2cc(NC(=O)CSc3nnc(-c4cccc(C)c4)o3)ccc21 | 1 | -4 | 28 | 9 | -4 | -5 | nt | nt
COC(=O)c1ccc2c(c1)C(C)(C)C(/C=C/c1ccccc1O)=[N+]2C | 64* | 10 | 32 | 14 | 0 | 17 | 98* | 95*
O=CC1=C(c2ccccc2)Oc2ccccc2O1 | 30* | nt | 35 | -7 | -2 | -6 | 73* | 31*
COC(=O)[C@]12C[C@H](CC(=O)NCc3ccccc3)C(=O)N(CCC3=CCCCC3)C1=C[C@H](C1CCCC1)O[C@@H]2C | nt | nt | nt | nt | 3 | nt | nt | nt
COCCNC(=O)/C(C#N)=C/c1cccc(/C=C(\C#N)C(=O)NCCOC)c1 | 48* | -22 | 3 | -6 | 1 | 14 | 98* | 71*
N/C(=N\OC(=O)c1cccc(C(F)(F)F)c1)c1cnccn1 | 9 | nt | 2 | -1 | -1 | -8 | nt | nt

Assay outcomes: PubChem BioAssay, several laboratories
